STK33 inh: STK33 kinase inhibitors, primary screen, biochemical, luminescence, ADP-Glo, MBP substrate | 27,000 tested, 0.44% active | inhibition, % at 12.5 µM | Serine/threonine-protein kinase 33 (Homo sapiens), Q9BYT3; in the data active = inhibition above about 20%; inconclusive = no clear call, values can overlap the other calls
Target sequence (Q9BYT3 whole entry, looked up): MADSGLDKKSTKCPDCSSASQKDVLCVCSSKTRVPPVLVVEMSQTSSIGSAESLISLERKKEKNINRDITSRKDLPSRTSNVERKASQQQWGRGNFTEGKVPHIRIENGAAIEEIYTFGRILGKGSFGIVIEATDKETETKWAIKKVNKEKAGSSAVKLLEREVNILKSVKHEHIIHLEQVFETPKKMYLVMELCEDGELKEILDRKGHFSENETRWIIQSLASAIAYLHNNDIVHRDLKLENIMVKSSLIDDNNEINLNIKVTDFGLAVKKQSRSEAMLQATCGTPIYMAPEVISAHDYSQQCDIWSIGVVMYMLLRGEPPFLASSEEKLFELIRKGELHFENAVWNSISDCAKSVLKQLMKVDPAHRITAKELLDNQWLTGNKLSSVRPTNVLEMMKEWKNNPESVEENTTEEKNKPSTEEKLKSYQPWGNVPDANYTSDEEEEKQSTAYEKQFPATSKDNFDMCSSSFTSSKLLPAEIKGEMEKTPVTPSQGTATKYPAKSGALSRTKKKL
ID4 SMM: binders of human ID4 protein, primary screen, biochemical, small molecule microarray, single point | DNA-binding protein inhibitor ID-4 (Homo sapiens), P47928 | Flag-ID4 binding, fluorescence F/B | calls only | 31,000 tested, 1.2% active | AID 624137, 2012; call rule not given here;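 note: a binder raises fluorescence above local background on the spot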
* = called active by the depositor; i = inactive; ? = inconclusive; . = no result shown; + = active, no number. The full list was thinned out, with hits kept by preference.

SMILES | STK33 inh | ID4 SMM
CC(=O)Nc1ccc(NC(=O)COc2ccccc2C(=O)Nc2cccc(C)c2C)cc1 | -4 | +
CC(C)[C@H](NC(=O)[C@H](C)N(C)C)C(=O)N1CC[C@@H]2Oc3ccc(cc3)/C=C\NC(=O)[C@H](Cc3ccccc3)NC(=O)C21 (some centres undefined) | -3 | .
Cc1c(NC(=O)COc2ccc(Br)cc2)cccc1-c1nc2cc(Cl)ccc2o1 | 6 | i
C[C@@H]1CN([C@H](C)CO)C(=O)c2cc(NC(=O)c3ccncc3)ccc2O[C@@H](C)CCCCO[C@@H]1CN(C)C(=O)Nc1cccc2ccccc12 | . | +
CO/N=[N+](\[O-])N1CCCC(C(N)=O)C1 (centres undefined) | . | i
O=C(COc1ccccc1)Nc1ccc(Cl)cc1C(=O)O | -2 | i
C[C@@H]1CCCCO[C@@H](CN(C)S(=O)(=O)c2cccs2)[C@@H](C)CN([C@@H](C)CO)C(=O)c2cc(NC(=O)CCCN(C)C)ccc2O1 | . | +
O=C(CSc1n[nH]c(-c2ccco2)n1)N1c2ccccc2Sc2ccccc21 | -2 | i
C[C@@H]1O[C@@H](O[C@H]2[C@@H]3C=CO[C@@H](O[C@@H]4O[C@H](CO)[C@@H](O)[C@H](O)[C@H]4O)[C@@H]3[C@@]3(CO)O[C@@H]23)[C@H](O)[C@H](OC(=O)/C=C/c2ccc(O)cc2)[C@H]1O | -11 | .
C/C=C/c1ccc2c(c1)O[C@H](CN(C)S(=O)(=O)c1ccc(F)cc1)[C@H](C)CN([C@H](C)CO)S2(=O)=O | . | i
C[C@H](CO)N1C[C@H](C)[C@@H](CN(C)C(=O)Nc2ccccc2)Oc2ccc(NC(=O)Cc3ccccc3)cc2CC1=O | . | i
O=C(O)c1ccc(CSc2n[nH]c(-c3ccco3)n2)cc1 | -2 | +
O=c1[nH]cnc2c1cnn2Cc1ccc(Cl)cc1 | 3 | i
CNC[C@H]1Oc2ccc(NS(=O)(=O)c3ccccc3)cc2CC(=O)N([C@@H](C)CO)C[C@@H]1C | 0 | i
C[C@@H]1CN([C@H](C)CO)C(=O)CCCn2nncc2CO[C@@H]1CN(C)Cc1ccc(Oc2ccccc2)cc1 | -5 | +
O=C(Cn1cnc2ccccc2c1=O)Nc1ccc2c(c1)Cc1ccccc1-2 | 6 | i
COC(=O)c1cn(CC(N)=O)c2ccccc12 | 0 | i
CNC[C@H]1Oc2ccc(NS(C)(=O)=O)cc2CC(=O)N([C@@H](C)CO)C[C@@H]1C | -1 | +
CC(C)(c1ccc(NS(=O)(=O)C(F)(F)F)cc1)c1ccc(C(C)(C)c2cccc(NS(=O)(=O)C(F)(F)F)c2)cc1 | -5 | i
COc1cc(O)c(OC)c2c1C(=O)CC(c1ccccc1)O2 (centres undefined) | 1 | i
O=[N+]([O-])c1nn(-c2ccc(Cl)cc2)n(O)c1=NCc1ccccn1 | 1 | i
O=C(Nc1sc2c(c1C(=O)NCc1cccnc1)CCCC2)c1ccco1 | 12 | i
Cc1ccc(C(C)C)cc1OCC(O)Cn1c(C)nc2ccccc21 (centres undefined) | 0 | i
C[C@@H]1O[C@@H](O[C@@H]2[C@@H](O)[C@H](O[C@@H]3[C@@H](O)[C@@H](O)[C@H](O[C@H]4[C@H](OC(=O)[C@]56CCC(C)(C)C[C@H]5C5=CCC7[C@@]8(C)C[C@H](O)[C@H](O[C@@H]9O[C@H](C(=O)O)[C@@H](O)[C@H](O)[C@H]9O)[C@@](C)(CO)C8[C@H](O)C[C@@]7(C)[C@]5(C)C[C@H]6O)OC[C@H](O)[C@@H]4O)O[C@H]3C)OC[C@H]2O)[C@H](O)[C@H](O)[C@H]1O (some centres undefined) | 23* | i
COc1ccc([C@H]2C[C@H]3C(I)=CC2C(=O)[C@]32CO2)cc1OC | . | i
SMILES | STK33 inh | ID4 SMM
O=C(NCc1cccnc1)c1cccc(NC(=O)c2ccco2)c1 | -1 | +
C[C@H]1CN([C@@H](C)CO)S(=O)(=O)c2ccc(-c3cccc(C(=O)N(C)C)c3)cc2O[C@@H]1CN(C)Cc1ccc2c(c1)OCO2 | . | +
Cc1ccnc(SCC(=O)Nc2oc(-c3ccccc3)c(-c3ccccc3)c2C#N)n1 | -6 | i
CCc1ccc(O)c(NC(=S)NC(=O)COc2ccc(C)cc2C)c1 | -3 | i
COc1ccc(N(Cc2cc3cc(C)ccc3[nH]c2=O)C(=O)c2ccccc2)cc1 | 4 | i
C[C@H](CO)N1C[C@H](C)[C@@H](CN(C)C(=O)c2ccccc2)OCCCC[C@H](C)Oc2ccc(NS(C)(=O)=O)cc2C1=O | . | +
C[C@H](CO)N1C[C@H](C)[C@H](CN(C)C(=O)Nc2ccccc2)Oc2ccc(NC(=O)CCCN(C)C)cc2C1=O | -1 | i
COc1ccc(C(=O)NCC(=O)Nc2cc(OC)ccc2OC)cc1 | 0 | +
CCCCC/C=C\C/C=C\CCCCCCCC(=O)NCC(=O)O | 0 | +
CCC(=O)N(C)C[C@@H]1Oc2cc(-c3cccc(OC)c3)ccc2S(=O)(=O)N([C@@H](C)CO)C[C@@H]1C | . | +
NCCCN(Cc1ccco1)C1CCCC1 | -2 | i
Cc1ccc([N+](=O)[O-])cc1NC(=O)C1CCCN(S(=O)(=O)c2ccc(Cl)cc2)C1 (centres undefined) | 1 | i
O=C(CSc1nccc(=O)[nH]1)Nc1cccc(C(F)(F)F)c1 | 1 | i
C[C@@H]1CCCCO[C@H](CN(C)C(=O)Cc2ccccc2)[C@H](C)CN([C@@H](C)CO)C(=O)c2cc(NC(=O)c3ccncc3)ccc2O1 | . | i
Cc1noc(C)c1S(=O)(=O)N(C)C[C@@H]1OCc2cnnn2CCCC(=O)N([C@@H](C)CO)C[C@@H]1C | -4 | +
O=c1c(O[C@@H]2O[C@H](CO)[C@H](O)[C@H](O)[C@H]2O)c(-c2ccc(O)c(O)c2)oc2cc(O)cc(O)c12 | 5 | .
CC(C)C[C@@H]1NC(=O)[C@@H]2C[C@H](C(=O)NCc3ccc(F)cc3)[C@H](c3cccc(OCCO)c3)N2C1=O | 5 | i
COC(=O)c1ccccc1NC(=O)COc1ccc2ccccc2c1Br | 2 | i
COc1ccc(C(=O)CSc2n[nH]c(-c3ccc(C)cc3)n2)cc1 | -1 | +
COc1cc(CNC2CCCC2)ccc1OCC(N)=O | 2 | i
CCN(CC)CCCC(C)Nc1c2ccc(Cl)cc2nc2ccc(OC)cc12 (centres undefined) | 33* | .
CC1(C)CC[C@]2(C(=O)O[C@@H]3O[C@H](CO)[C@@H](O)[C@H](O)[C@H]3O)CC[C@]3(C)C(=CCC4[C@@]5(C)C[C@@H](O)[C@H](O)[C@@](C)(CO)C5[C@H](O)C[C@]43C)C2[C@@H]1O (some centres undefined) | 4 | i
COC(=O)C1=CO[C@@H](OC2OC(O)C(O)C(O)C2CO)[C@H]2[C@@H]1C=CC21C=C([C@H](C)OC(=O)/C=C/c2ccc(OC3OC(CO)C(O)C(O)C3O)cc2)C(=O)O1 (some centres undefined) | 0 | i
CC1(C)[C@@H]2CC=C(CO[C@@H]3O[C@H](CO[C@@H]4O[C@@H](CO)[C@H](O)[C@H]4O)[C@@H](O)[C@H](O)[C@H]3O)[C@H]1C2 | 0 | .
C[C@@H]1CN([C@@H](C)CO)C(=O)Cc2cc(NC(=O)CCCN(C)C)ccc2O[C@@H]1CN(C)C | . | i
SMILES | STK33 inh | ID4 SMM
COc1ccccc1OCC(=O)Nc1oc(-c2ccccc2)c(-c2ccccc2)c1C#N | -3 | +
NC(=O)C1CCCN(/[N+]([O-])=N/OCCBr)C1 (centres undefined) | . | +
COc1c(O)cc2oc(-c3ccc(O)cc3)cc(=O)c2c1O | 15 | .
NCCNS(=O)(=O)c1cccc2cnccc12 | 44* | .
Cn1c(=O)c2[nH]c(NCCN3CCOCC3)nc2n(C)c1=O | 3 | +
C[C@@H]1CCCCO[C@@H](CN(C)S(=O)(=O)c2ccc(F)cc2)[C@@H](C)CN([C@@H](C)CO)C(=O)c2cc(NC(=O)Nc3ccccc3)ccc2O1 | . | i
C[C@@H]1CCCCO[C@H](CN(C)C(=O)CCCN(C)C)[C@@H](C)CN([C@H](C)CO)C(=O)c2cc(NS(=O)(=O)c3ccccc3)ccc2O1 | -4 | i
Cc1cc(OCC(=O)Nc2cccc3ncccc23)cc(C)c1Cl | 2 | i

Screening results (PubChem)
